Source: PubChem BioAssay (NCATS)
Results filed as inconclusive are left out. Unmarked numbers belong to inactive results. Active and inactive are the calls of the source. The call rests on the fitted dose curve; in most records, active means well fitted inhibition curve with a large enough effect; inconclusive means small, poorly fitted or top-dose-only effect; inactive means flat fitted curve, though single readings scatter.

target: Calcium and integrin-binding protein 1 (Homo sapiens) (UniProt Q99828); assay: Primary qHTS for Identification of Calcium Integrin Binding Protein 1 (CIB1) Competitor (AID 1508620); conditions: CIB1-GST / FITC-alphaIIb peptide fluorescence polarization; series mostly up to 114 µM; activity change, negative = inhibition: at the top concentration;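 further: GST tagged CIB1 binding a fluorescein labelled alphaIIb integrin peptide tracer; top concentration of the series differs between compounds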
Text: Assay Provider: Ulhas P. Naik, PhD Sidney Kimmel Medical College Thomas Jefferson University, Philadelphia, PA Primary function of platelets is to maintain hemostasis. At the site of vascular injury, platelets adhere to adhesive proteins such as collagen and von Willebrand factor. Adherent platelets are activated and generate soluble platelet agonists such as thrombin, ADP and thromboxane A2. Following exposure of circulating platelets to these agonists, results in platelet shape change, granule secretion and activation of platelet integrin alphaIIb-beta3. Ligand binding to activated integrin alphaIIb-beta3 triggers outside-in signaling, leading to platelet aggregation, stabilization of platelet plug, and clot retraction. Upon atherosclerotic plaque rupture also causes platelet plug formation, which underlies a number of cardiovascular diseases such as myocardial infraction and stroke. A number of anti-platelet drugs such as aspirin, clopidogrel, prasugrel, vorapaxar, and eptifibatide are currently available to prevent the thrombotic complications. However, these anti-platelet agents have several limitations including inherent variability in individual responses, developing resistance, and serious bleeding side effects. For these reasons they are not suitable for long-term protection. Based on the experiences with current anti-platelet drugs, it appears that the most useful therapeutic approach is to intersect the secondary responses such as integrin outside-in signaling or recruitment of platelets by TxA2 and secreted ADP. Compounds, which can largely preserve the primary hemostatic function of platelets but inhibit secondary response will be most desired therapeutic agents for treatment of cardiovascular disease. CIB1 is a calcium integrin binding protein, which specifically interact with the alphaIIb subunit of integrin alphaIIb-beta3. Binding of CIB1 to alphaIIb regulates the outside-in signaling in platelets, which is needed for thrombus stabilization and thrombus growth. […] Therefore, we propose that discovery of a small molecule that can prevent the association of CIB1 and alphaIIb-beta3 will be a potential anti-platelet agent that can block the thrombus formation without undue effect on hemostasis. Reference: [1] Naik MU, Nigam A, Manrai P, et al. CIB1 deficiency results in impaired thrombosis: the potential role of CIB1 in outside-in signaling through integrin alpha IIb beta 3. J Thromb Haemost.
PROTOCOL TABLES SEQUENCE No. (1, 2, 3, etc.); […] (e.g., Cells, Incubation, Reagent, etc.); VALUE and DESCRIPTION. 1; Reagent; 3 uL; Protein or buffer (4/3x) 2; Compound; 46 nL; Control inhibitor / compound library 3; Time; 15 min; Room temperature incubation 4; Reagent; 1 uL; Fluorescent labeled peptide (4x) 5; Time; 1000 rpm; Centrifuge 6; Time; 15 min; Room temperature incubation 7; Detection; Ex 480/ Em 540; ViewLux Fluorescence Read NOTES (numbers refer to sequence above) 1; Protein Mixture: C1B1-GST (final concentrations of 1 uM). […] 3; Room temperature incubation. 4; Fluorescent Labeled Peptide: FITC-aIIb (final concentration of 100 nM). Sequence of alphaIIb peptide: Acetyl-[…]-FITC (purity is 95.83%). 5; Centrifuge 1000 rpm (164 g) for 15 seconds. 6; Room temperature incubation. 7; ViewLux Fluorescent Polization Read: excitation = 480(20) / emission = 540(25) S and P; FITC Dichroic mirror.
On the % scale 0 is the no-effect control and ±100 the full control effect.

Calcium and integrin-binding protein 1 (Homo sapiens), sequence (Q99828 whole entry, looked up): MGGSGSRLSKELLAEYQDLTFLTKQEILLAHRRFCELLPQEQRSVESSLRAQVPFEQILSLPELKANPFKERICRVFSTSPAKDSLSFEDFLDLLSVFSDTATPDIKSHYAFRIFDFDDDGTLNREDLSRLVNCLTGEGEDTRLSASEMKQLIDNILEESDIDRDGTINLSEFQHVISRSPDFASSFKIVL

| SMILES | activity change, negative = inhibition | Potency |
| --- | --- | --- |
| O=C(O)c1cccnc1SC1=NS(=O)(=O)c2ccccc21 | -2.75% |  |
| Cc1nc(-c2ccccc2C(C)C)nc(NCc2ccc(-c3cccnc3)cc2)c1C | 4.31% |  |
| CC(C)c1ccccc1-c1ncc(F)c(NCC2CCN(c3cnccn3)C2)n1 (stereo not given) | -0.61% |  |
| O=C(NCCc1nc2ccccc2[nH]1)C1CCCCC1 | 1.31% |  |
| COc1cccc(Cn2ncc3c4sc(B(O)O)cc4n(C)c3c2=O)c1 | -10.8% |  |
| C#CCCC(=O)Nc1sc2c(c1-c1nc3ccccc3s1)CCNC2 | 7.8% |  |
| O=C(CN1C(=O)CC(c2ccco2)Sc2ccccc21)Nc1ccccc1F (stereo not given) | -4.31% |  |
| CCCCNc1nc(C)nc2c1nc(-c1ccccc1)n2CC(C)(C)CN(C)C | -1.89% |  |
| COc1cc(C(=O)Nc2nc(-c3ccccc3)cs2)ccc1NS(=O)(=O)c1ccc(C)cc1 | 7.78% |  |
| Fc1cc(Nc2nc(-c3ccncc3)nc3ccccc23)ccc1-c1ccc2[nH]ncc2c1 | -0.863% |  |
| CC(C)c1ccccc1-c1nc2c(c(NCc3ccc(-c4cccnc4)cc3)n1)CCNC2 | -1.69% |  |
| CCCCN(C)C(=O)Cn1nc(-c2ccc(OC)cc2)ccc1=O | 0.31% |  |
| CC(Nc1nc(-c2ccccc2C(F)(F)F)nc2ccccc12)c1ccc(-c2ccncc2)cc1 (stereo not given) | 6.59% |  |
| CN1CCN(c2cccc(Nc3nn4c(=O)c5ccccc5nc4s3)c2)CC1 |  | inactive |
| O=C(CSc1nnc(-c2cccc(S(=O)(=O)N3CCCC3)c2)n1-c1ccccc1)Nc1ccc(C(=O)O)cc1 | 0.438% |  |
| O=C1CCc2cc(S(=O)(=O)Nc3ccccn3)ccc2N1 | 1.63% |  |
| CC(=O)c1cccc(NC(=O)Nc2nnc(-c3ccncc3)s2)c1 | -1.61% |  |
| O=c1c2ccccc2nc2sc(Nc3ccc4c(c3)CNC4)nn12 | 9.1% |  |
| Cc1ccc(-c2ccc(=O)n(CC(=O)N(C)CCN(C)C)n2)cc1 | 2.97% |  |
| CCCCc1ccc(C(=O)Nc2ccc(S(=O)(=O)Nc3nccs3)cc2)cc1 | 8.65% |  |

| SMILES | activity change, negative = inhibition | Potency |
| --- | --- | --- |
| O=C(N1Cc2ccc(Nc3nn4c(=O)c5ccccc5nc4s3)cc2C1)C(F)(F)F | 8.54% |  |
| O=C(O)c1ccc(O)c2ncc(NC3CCNCC3)cc12 | -4.19% |  |
| COc1cccc(-c2no[n+]([O-])c2C#N)c1 | -0.338% |  |
| CC(Cc1cnccn1)Nc1cnc2c(O)ccc(C(=O)O)c2c1 (stereo not given) | -8.37% |  |
| NC(=O)C1CCN(c2nccc(-c3ccc(Br)cc3)n2)CC1 | 5% |  |
| Cc1cn([C@H]2C[C@H](N[S+](=O)([O-])Cc3ccc(Cl)cc3)[C@@H](CO)O2)c(=O)[nH]c1=O | 6.59% |  |
| CN(C)c1ccc(-c2cc(O)c3ncccc3c2)cc1 | -14.2% |  |
| c1cncc(-c2ccc3ncnc(NCc4cccs4)c3c2)c1 | -3.17% |  |
| COc1ccc(NC(=O)c2cnn3c(C)cc(C)nc23)cc1F | 6.7% |  |
| COc1ccc(C2=Nn3c(nnc3-c3cccc(OC)c3OC)SC2)cc1OC | 2.48% |  |
| O=C1CCCC2=C1C1(CCCC1)N=C(Nc1nc3ccccc3n1Cc1ccccc1)N2 | -17.6% |  |
| COc1ccc(OC)c(-c2nnc3n2N=C(c2ccccc2OC)CS3)c1 | 7.1% |  |
| Cc1ccccc1C(=O)N1CCc2cc(-c3cccc(NC(=O)Cc4ccc5c(c4)OCO5)c3)ccc21 | 0.879% |  |
| CCC(=O)NC(C)c1cc(Cl)c2ccccc2c1O (stereo not given) | -1.79% |  |
| CC(=O)Nc1sc2c(c1-c1ccc(F)cc1)CCNC2 | 4.45% |  |
| Cc1ccc(OCCn2c(CCNC(=O)Cc3ccccc3F)nc3ccccc32)cc1 | 31.8% |  |
| Cc1noc(C)c1-c1cccc(-c2nn3c(=O)cc(N4CCNCC4)nc3s2)c1 | -3.2% |  |
| CNc1oc(-c2cccc3c2OC(F)(F)O3)nc1C#N | 0.152% |  |
| Cc1ccc(S(=O)(=O)Nc2cnccc2C(=O)Nc2nc(C3CCC3)cs2)cc1 | -24.7% |  |
| COc1ccc(-c2nnc3n2N=C(c2cc(OC)ccc2OC)CS3)c(OC)c1 | -1.15% |  |
